PubChem BioAssay AID1345085 (National Center for Advancing Translational Sciences (NCATS), 2018)
Inconclusive results are not listed. Activity calls are given as the source filed them. Calls come from the whole dose curve; as a rule, active = well fitted cell-killing curve with a large enough effect; inconclusive = small, poorly fitted or top-dose-only effect, or effect the other way; inactive = no such curve, though single readings can be large or run the other way.

The molecules below were run on Es-2 (assay: Confirmatory qHTS for gynecologic anti-cancer compounds from libraries of approved drugs and bioactive compounds). Conditions: gynecologic cancer cell panel viability, ATPlite luminescence, 48 h; series mostly up to 57.6 µM; activity change, negative = viability loss: at the top concentration.
Text: National Center for Advancing Translational Sciences [NCATS] Assay Overview: Chemotherapeutic drug responses vary from cancer to cancer and from patient to patient. These variations could be caused by a number of factors including patient genomic background, tumor mutations, tumor heterogeneity, and aspects of drug treatment. Chemotherapeutic drug resistance is also a common issue and can lead to ineffective treatment and patient death. Here we have profiled the cell killing effects of thousands of compounds to characterize the responses in three gynecological cancers, identify cancer-selective compounds, and understand the diversity of responses to these compounds from pan-cancer suppressors to single cell line selective compounds. In this assay, we screened a 7,914 compound drug library that included approved drug and bioactive compounds in six ovarian, three cervical, and two placental cancer cell lines using the ATPlite assay for cell viability. ATPlite is a luminescence based assay reliant on the conversion of a luciferase substrate to light in the presence of ATP. As a cytotoxic compound will suppress growth and decrease the number of cells, the concentration of ATP will decrease, and less light signal will be detected in the well. Hits were selected from the primary screen for follow-up confirmation. For the confirmation screens, the ovarian cancer cell lines included CAOV-3, SK-OV-3, SW 626, ES-2, PA-1, and TOV-21G. The cervical cancer cell lines included HeLa, Ca Ski, and C-33 A. The placental cancer cell lines included JEG-3 and JAR. HEK 293T cells were used as the control cell line to determine the selectivity index. The ATPlite assay was used to determine the IC50 values.
Assay Protocol Summary: 1,000 cells in 4 uL of media were dispensed into white, solid bottom 1536-well plates using a Multidrop Combi (Thermo Scientific). The Assay plates were incubated for 16 hours at 37 C with 5% CO2 in assay plates, followed by the addition of 23 nL of DMSO or drug dissolved in DMSO. . Each compound was assayed in 11 concentrations (1:3 dilution) from 57.5 uM to 0.977 nM, using the automated Wako 1536 Pin Tool workstation and incubated at 37 C with 5% CO2 48 hours. 4 uL of ATPlite, the ATP monitoring reagent, was then added to the each well of the assay plates using the Multidrop Combi reagent dispenser followed by incubation for 15 minutes at room temperature. The resulting luminescence was measured using the ViewLux plate reader.
% is set by controls: 0 for no effect and ±100 for the full control effect; potency is the fitted concentration of half-maximal effect.
Note: nearly all actives have a fitted effect of over 55% in size.

Row | SMILES | activity change, negative = viability loss | Potency
1 | Cc1ccc(NC(=O)c2ccc(CN3CCN(C)CC3)cc2)cc1Nc1nccc(-c2cccnc2)n1 | 4.97% (inactive) | 
2 | CCN(CC)CCCC(C)Nc1ccnc2cc(Cl)ccc12 (stereo not given) | -3.69% [at 19.5 µM] (inactive) | 
3 | CC(Oc1ccc2[nH]nc(/C=C/c3cnn(CCO)c3)c2c1)c1c(Cl)cncc1Cl (stereo not given) |  | 4.32 µM (active)
4 | COCCOc1nc(-c2ccc(Cl)c(Cl)c2)n(-c2ccc(NC(=O)CCl)cc2)n1 |  | 5.44 µM (active)
5 | CC(C)Oc1ccc(C(=O)NC(CNC(=O)CN(C)C)Cc2ccc(-c3cn4cccc(C(C)O)c4n3)cc2)cc1Cl (stereo not given) |  | 0.385 µM (active)
6 | CC1=C(CO)C(=O)O[C@@H]([C@@H](C)[C@H]2CC[C@H]3[C@@H]4C[C@H]5O[C@]56[C@@H](O)C=CC(=O)[C@]6(C)[C@H]4CC[C@]23C)C1 |  | 2.66 µM (active)
7 | CC(C)Oc1ccc2c(=O)c(-c3ccccc3)coc2c1 |  | 9.68 µM (active)
8 | O=C(O)c1ccc(Nc2ncc3c(n2)-c2ccc(Cl)cc2C(c2c(F)cccc2F)=NC3)cc1 | 5.57% (inactive) | 
9 | N=C(N)c1ccc(OCCCCCOc2ccc(C(=N)N)cc2)cc1 | -18.9% (inactive) | 
10 | COc1cc(-c2nn(C3CCC(N4CCN(C(C)=O)CC4)CC3)c3ncnc(N)c23)ccc1NC(=O)c1cc2ccccc2n1C (stereo not given) |  | 30.6 µM (active)
11 | CCCCc1oc2ccccc2c1C(=O)c1cc(I)c(OCCN(CC)CC)c(I)c1 |  | 70.8 µM (active)
12 | CCCCc1nc2cc(/C=C/C(=O)NO)ccc2n1CCN(CC)CC |  | 1.09 µM (active)
13 | O=C1c2c(O)ccc(O)c2C(=O)c2c(NCCNCCO)ccc(NCCNCCO)c21 |  | 0.968 µM (active)
14 | O=C(c1ccc(F)c(F)c1Nc1ccc(I)cc1F)N1CC(O)([C@@H]2CCCCN2)C1 |  | 17.2 µM (active)
15 | COc1cc(N2CCC(N3CCN(C)CC3)CC2)ccc1Nc1ncc(Cl)c(Nc2ccccc2S(=O)(=O)C(C)C)n1 |  | 24.3 µM (active)
16 | OC[C@H]1O[C@@H](n2cnc3c(=S)nc[nH]c32)[C@H](O)[C@@H]1O |  | 4.85 µM (active)
17 | CNC1CCC(N(Cc2cccc(-c3ccncc3)c2)C(=O)c2sc3ccccc3c2Cl)CC1 (stereo not given) |  | 24.3 µM (active)
18 | CC(C)n1nc(-c2cc3cc(O)ccc3[nH]2)c2c(N)ncnc21 |  | 4.85 µM (active)
19 | Fc1cc(-c2cccc3ncc(-c4cnn(C5CCNCC5)c4)nc23)cc(F)c1CN1CCOCC1 |  | 21.7 µM (active)
20 | CCN(CC)CCNC(=O)c1c(C)[nH]c(/C=C2\C(=O)Nc3ccc(F)cc32)c1C |  | 25.1 µM (active)

Row | SMILES | activity change, negative = viability loss | Potency
21 | COc1ccc2c(c1OC)C(=O)O[C@@H]2[C@H]1c2c(cc3c(c2OC)OCO3)CCN1C | -1.17% (inactive) | 
22 | COc1cc(Nc2ncc3c(n2)-c2ccc(Cl)cc2C(c2c(F)cccc2OC)=NC3)ccc1C(=O)O | 22.5% (inactive) | 
23 | Cc1cc(C2CCCCC2)n(O)c(=O)c1 |  | 9.94 µM (active)
24 | CC(C)C[C@H](NC(=O)[C@H](CCc1ccccc1)NC(=O)CN1CCOCC1)C(=O)N[C@@H](Cc1ccccc1)C(=O)N[C@@H](CC(C)C)C(=O)[C@@]1(C)CO1 |  | 3.06 µM (active)
25 | NS(=O)(=O)c1ccc(Nc2nc(OCC3CCCCC3)c3[nH]cnc3n2)cc1 | -17.6% (inactive) | 
26 | CCCC(Nc1nc(-c2ccc(NC(=O)NCC)c(OC)c2)ncc1C)c1cccnc1 (stereo not given) |  | 0.193 µM (active)
27 | O=c1cc(CN2CCOCC2)occ1OCCCCCSc1ccnc2cc(C(F)(F)F)ccc12 | -3.9% (inactive) | 
28 | Cc1cc(CN2CCN(c3c(Br)cnc4nc(-c5ccc(N6CCN(C)CC6)cc5)[nH]c34)CC2)no1 |  | 7.69 µM (active)
29 | Nc1ccccc1NC(=O)c1ccc(CNc2nccc(-c3cccnc3)n2)cc1 |  | 2.43 µM (active)
30 | CNc1nccc(-c2cccnc2Oc2cc(C(=O)Nc3cccc(C(F)(F)F)c3)ccc2C)n1 |  | 6.11 µM (active)
31 | CCCc1nn(C)c2c(=O)[nH]c(-c3cc(S(=O)(=O)N4CCN(C)CC4)ccc3OCC)nc12 | 8% (inactive) | 
32 | CCC1C(=O)N(C)c2cnc(Nc3ccc(C(=O)NC4CCN(C)CC4)cc3OC)nc2N1C1CCCC1 (stereo not given) |  | 0.0611 µM (active)
33 | Cc1nc(N)ncc1-c1nc(N2CCOCC2)c2sc(C(C)(C)O)cc2n1 | -16.4% (inactive) | 
34 | CCCCc1oc2ccc(NS(C)(=O)=O)cc2c1C(=O)c1ccc(OCCCN(CCCC)CCCC)cc1 |  | 24.3 µM (active)
35 | COC(C)(C)CCn1nc(Nc2c(C)cccc2C)c2cnc(Nc3ccc(OCCN4CCCC4)c(F)c3)nc21 | -21% (inactive) | 
36 | CC(C)C[C@H](NC(=O)[C@H](Cc1ccccc1)NC(=O)c1cnccn1)B(O)O |  | 0.0611 µM (active)
37 | Oc1cn2c(n1)Nc1ccc(Cl)c(Cl)c1C2 | -1.22% [at 19.5 µM] (inactive) | 
38 | Nc1nc(=S)c2[nH]cnc2[nH]1 |  | 3.43 µM (active)
39 | COc1cccc2c1C(=O)c1c(O)c3c(c(O)c1C2=O)C[C@@](O)(C(=O)CO)C[C@@H]3O[C@H]1C[C@H](N)[C@H](O)[C@H](C)O1 |  | 1.72 µM (active)
40 | COc1cc(N2CCC(N)CC2)ccc1Nc1ncc(Cl)c(-c2c[nH]c3ccccc23)n1 | -23.3% (inactive) | 
